Laboratory results as given in PubChem BioAssay (NCATS).
Results filed as inconclusive are left out. Activity calls are given as the source filed them. Calls follow the shape of the dose curve; as a rule, active = well fitted cell-killing curve with a large enough effect; inconclusive = small, poorly fitted or top-dose-only effect, or effect the other way; inactive = no such curve, though single readings can be large or run the other way.

Test: Viability qHTS for spleen associated tyrosine kinase inhibitor (SYKi) drug resistant MV4-11 cells (AID 1963824); also: nearly all actives have a fitted effect of over 35% in size
Conditions: SYKi-resistant MV4-11 viability, CellTiter-Glo, 72 h; series mostly up to 45 µM
Excerpt: Department of Medicine, Hematology/Oncology
University Hospital Frankfurt, Germany.
Trials have shown promising clinical activity of the selective SYK inhibitor entospletinib in patients with high expressing HOXA9/MEIS1 acute leukemias. As the development of resistance mechanisms is a common problem in the use of targeted drugs, we performed a chemical library screen to identify drug sensitivities in SYK inhibitor resistant AML cells. […] Glucocorticoids are potent immunosuppressants which work in part by inhibiting the transcription of cytokine genes.
Described herein is a viability screen to look for activity in the SYK inhibitor drug resistant cell line against four NCATS compound libraries (MIPE 5.0, NPC, NPACT, and Kinase) totaling 11372 compounds. Active hits were reacquired for confirmation and further secondary assay testing.
SEQUENCE No. (e.g., 1, 2, 3, etc.); […] (e.g., Cells, Incubation, Reagent, etc.); VALUE; DESCRIPTION.
1; Media; 2uL; white, solid-bottom Corning assay plate.
2; Compounds; 23nL; Echo acoustic dispenser.
3; Cell; 5uL; 500 cells per well.
4: Incubation; 72hr; 37 C, 5% CO2, 95% humidity.
5; Reagent; 3uL; CellTiter-Glo reagent (Promega).
6; Incubation; 10min; room temperature.
7; Detection; Luminescence; ViewLux plate reader (PerkinElmer).
NOTES (numbers refer to Sequence numbers above
1. Quantitative high-throughput screening (qHTS) of small molecule compounds was conducted on drug resistant SYKi MV4-11 cell line.
2. Twenty-three nanoliter of small molecule compounds were added to each assay plates using the Echo acoustic dispenser (Beckman Coulter).
3. Cells were seeded into the assay plates at a final density of 500 cells in 5uL of media per well using the Multidrop Combi dispenser.
4. Plates were covered with stainless steel gasketed lids and incubated for 72 hours at standard cell culture conditions.
5. Viability was assessed by adding 3uL of CellTiter-Glo detection reagent (Promega).
6. Plates were covered with gasket lids and incubated for 10 minutes at room temperature.
7. Luminescence was measured on a ViewLux plate reader (PerkinElmer).
Potency is read from the fitted curve at half-maximal effect.

Compound | Potency
COc1ccc2c(c1OC)CN1CCc3cc4c(cc3C1C2)OCO4 (stereo not given) | 4.11 µM (active)
CN1C(=O)[C@@H](Cc2c[nH]c3ccccc23)N=C(c2ccccc2F)c2ccccc21 | 20.6 µM (active)
CCOC(=O)NC(C)(C)Cc1ccc(Cl)cc1 | inactive
C[N+](C)(C)CCOC(=O)C(O)(c1ccccc1)c1ccccc1 | inactive
Cc1cccc(NC(=O)N[C@H]2CN(C)c3ccccc3C(c3ccccc3)=N2)c1 | 16.4 µM (active)
CC(C)NC(C)C | inactive
C[C@]12CC[C@H](O)C[C@H]1CC[C@@H]1[C@@H]2[C@H](O)C(=O)[C@]2(C)[C@@H](c3ccc(=O)oc3)CC[C@]12O | 0.0092 µM (active)
C=C(C)[C@H]1Cc2c(ccc3c2O[C@@H]2COc4cc(OC)c(OC)cc4[C@@H]2C3=O)O1 | 0.0376 µM (active)
c1ccc2c(c1)Nc1ccccc1S2 | inactive
C[C@@H](CN1CCC(n2c(=O)[nH]c3cc(Br)ccc32)CC1)NC(=O)[C@@H]1C[C@H]1c1ccccc1 | 6.51 µM (active)
C[C@]12CC[C@H]3[C@@H](CC[C@@]45O[C@H]4C(O)=C(C#N)C[C@]35C)[C@H]1CC[C@H]2O | 11.9 µM (active)
C/C=C(\C)C(=O)OC1C2C3(C)CCC(OC4CC(OC)C(OC5OC(C)C(O)C(OC)C5O)C(C)O4)CC3CCC23OC32CCC(C(C)=O)C2(C)C1OC(=O)/C(C)=C/C (stereo not given) | 3.9 µM (active)
CC(C)(C)[C@]1(O)C[C@@H]2OC(=O)C[C@@]23C(=O)O[C@@H]2OC(=O)[C@@H](O)[C@]213 | inactive
Clc1ccccc1C(c1ccccc1)(c1ccccc1)n1cccn1 | 16.6 µM (active)
C[C@]12CCC(=O)C=C1CC[C@@H]1[C@@H]2[C@@H](O)C[C@]2(C)C(=O)CC[C@@H]12 | inactive
CC1=CC2/C=C(\C)CCC(O)C(O)/C=C/C(=O)C23C(=O)NC(CC(C)C)C3C1C (stereo not given) | 1.42 µM (active)
C=C(CO)[C@@]12O[C@@H]1[C@@]1(C)C(=CC2=O)CC[C@@H](O)[C@@H]1C | 5.17 µM (active)
CCN(CC)C(C)C(=O)c1ccccc1 (stereo not given) | inactive
CCN1CCN(C(=O)Cc2ccc(Nc3ncc(F)c(Nc4ccc(C(=O)Nc5ccccc5Cl)cc4)n3)cc2)CC1 | 0.525 µM (active)
COC(=O)[C@@]1(C)C(=O)C=C[C@]2(C)c3c(O)cc(C(C)C)cc3[C@H](O)[C@@H](OC(C)=O)C12 (stereo not given in full) | 8.93 µM (active)

Compound | Potency
C[C@]12CC[C@H]3[C@@H]([C@H](O)CC4=CC(=O)CC[C@@]43C)[C@@H]1CC[C@@H]2O | inactive
CC1=C[C@H]2O[C@@H]3[C@H](O)[C@@H](O)[C@](C)([C@@]2(CO)C[C@@H]1O)[C@]31CO1 | 0.731 µM (active)
C[C@@H]1O[C@@H](O[C@H]2CC[C@@]3(C)C(CC[C@@H]4C3CC[C@]3(C)[C@@H](C5=CC(=O)OC5)CC[C@]43O)C2)[C@H](O[C@@H]2O[C@H](CO)[C@@H](O)[C@H](O)[C@H]2O)[C@H](O)[C@H]1O (stereo not given in full) | 0.172 µM (active)
O=C(NC(=O)c1c(F)cccc1F)Nc1cc(Cl)c(OC(F)(F)C(F)C(F)(F)F)cc1Cl (stereo not given) | 16.8 µM (active)
CCCN1CCO[C@H]2c3cc(O)ccc3OC[C@@H]21 | inactive
CC[C@@H](C)[C@H]1C(=O)O[C@H](C(C)C)C(=O)N(C)[C@@H](C(C)C)C(=O)O[C@H](C(C)C)C(=O)N(C)[C@@H](C(C)C)C(=O)O[C@H](C(C)C)C(=O)N1C | 2.73 µM (active)
O=C(NCCN1CCC2(CC1)C(=O)NCN2c1cccc(F)c1)c1ccc2ccccc2c1 | 5.8 µM (active)
CC(C)C(Br)C(=O)NC(N)=O (stereo not given) | inactive
CC(=O)O[C@H]1C[C@@H](C)O[C@H]2O[C@@H]3CC4CC[C@@H]5C(CC[C@]6(C)[C@@H](C7=CC(=O)OC7)CC[C@]56O)[C@@]4(C=O)C[C@H]3O[C@]21O (stereo not given in full) | 0.0485 µM (active)
CCCCCCCCCCCC[N+](C)(C)CCOc1ccccc1 | 2.66 µM (active)
O=C(O)c1ccc2[nH]cc(CCCCN3CC=C(c4ccccc4)CC3)c2c1 | inactive
COC1=C[C@@H]2[C@@H]3Cc4ccc(OC)c(O)c4[C@]2(CCN3C)CC1=O | 18.6 µM (active)
C=CC(=O)NCNC(=O)C=C | inactive
CC1=CC(=O)[C@@H](O)[C@]2(C)C3[C@@H](O)[C@@H]4OC(=O)[C@@H]([C@H]4C)[C@]3(C)C(=O)[C@H](O)[C@@H]12 (stereo not given in full) | 12.8 µM (active)
CCOC(=O)CC(SP(=S)(OC)OC)C(=O)OCC (stereo not given) | inactive
CC(Cc1ccccc1)N(C)Cc1ccco1 (stereo not given) | inactive
Clc1cccc(N2CCNCC2)c1 | inactive
CC(C)(O)C(=O)Nc1ccc([N+](=O)[O-])c(C(F)(F)F)c1 | 18.6 µM (active)
CC(Cc1ccc(O)cc1)NCC(O)c1cc(O)cc(O)c1 (stereo not given) | inactive
OCCCCC#Cc1cncc(OC[C@@H]2CCN2)c1 | inactive
